From PubChem BioAssay (NCI) come the findings set out here.

Assay [1] can be described thus: NCI Yeast Anticancer Drug Screen. Data for the rad50 strain (AID 155).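 Note: 0% = growth of vehicle-only cultures of the same strain.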 The conditions noted are these: S. cerevisiae rad50 strain growth inhibition, stronger effect = higher value. The essentials:
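DNA repair mutant yeast, compound exposure, growth read-out; inhibition is taken relative to vehicle.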

Assay [2] can be described thus: NCI Yeast Anticancer Drug Screen. Data for the mec2-1 strain (AID 157). The conditions noted are these: S. cerevisiae mec2-1 strain, stronger effect = higher value. The essentials:
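Vehicle-treated cultures served as reference for growth inhibition of compound-exposed mec2-1 yeast.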

A short description of assay [3]: NCI Yeast Anticancer Drug Screen. Data for the sgs1 mgt1 strain (AID 161).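 Note: 0% = growth of cultures given vehicle only.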 The conditions noted are these: S. cerevisiae sgs1 mgt1 strain, stronger effect = higher value. Summed up: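 Inhibition of yeast growth, normalised to vehicle-treated controls, is reported for a strain bearing genetic alterations in DNA damage repair.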
The nature of assay [4]: NCI Yeast Anticancer Drug Screen. Data for the cln2 rad14 strain (AID 165).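 Note: 0% = growth equal to vehicle treated cultures.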 The conditions noted are these: S. cerevisiae cln2 rad14 strain, stronger effect = higher value. The essentials: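 Each compound was tested on cln2 rad14 yeast. Inhibition of growth was calculated against vehicle-exposed controls.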
The nature of assay [5]: NCI Yeast Anticancer Drug Screen. Data for the bub3 strain (AID 167). The conditions noted are these: S. cerevisiae bub3 mutant strain, stronger effect = higher value. The essentials:
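In this screen, a yeast mutant lacking normal mitotic checkpoint function is challenged with compound. Relative growth versus vehicle gives the inhibition value.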

Assay [6] can be described thus: NCI Yeast Anticancer Drug Screen. Data for the mlh1 rad18 strain (AID 175). The conditions noted are these: S. cerevisiae mlh1 rad18 strain growth inhibition, stronger effect = higher value. Summed up:
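Vehicle-treated cultures served as the reference for growth inhibition in a yeast strain carrying DNA damage repair alterations exposed to each compound.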

Where [7] appears, read: at 5.0 µM (retest, dose inferred, filed as 0.5).
The mark [8] stands for this setting: at 50.0 µM (retest, dose inferred, filed as 5.0).

The panel holds about 79,000 compounds, 15% with a hit somewhere; the sample as a whole holds those more often. A number with no mark means an inactive call. The source made the active and inactive calls. Cut-off read from the data, not from the text of the source: active = growth inhibition above about 70%; inactive = the rest.

As to `COC(=O)c1nc2ccc([N+](=O)[O-])cc2n1O`, the growth inhibition was -154% in assay [1] (setting [7]); -155% in assay [1] (setting [8]); 2.25% in assay [1] (at 50.0 µM); -54% in assay [2] (setting [7]); -59% in assay [2] (setting [8]); 19.8% in assay [2] (at 50.0 µM). The growth inhibition in assay [3] (setting [7]) was -60%; in assay [3] (setting [8]), -70%; in assay [3] (at 50.0 µM), 2.95%; in assay [4] (setting [7]), -53%; in assay [4] (setting [8]), -60%; in assay [4] (at 50.0 µM), 36%. The growth inhibition is -68% in assay [5] (setting [7]); -80% in assay [5] (setting [8]); 4.8% in assay [5] (at 50.0 µM); -116% in assay [6] (setting [7]); -111% in assay [6] (setting [8]); 4.3% in assay [6] (at 50.0 µM).

As to `N#CSCc1ccc(CSC#N)c(Cl)c1`, the growth inhibition is 10% in assay [1] (setting [7]); 93% (active) in assay [1] (setting [8]); 59.7% in assay [1] (at 50.0 µM); 0% in assay [2] (setting [7]); 91% (active) in assay [2] (setting [8]); 40.4% in assay [2] (at 50.0 µM). In addition, the growth inhibition is 18% in assay [3] (setting [7]); 91% (active) in assay [3] (setting [8]); 41% in assay [3] (at 50.0 µM); 4% in assay [4] (setting [7]); 88% (active) in assay [4] (setting [8]); 60.8% in assay [4] (at 50.0 µM). The growth inhibition is 11% in assay [5] (setting [7]); 98% (active) in assay [5] (setting [8]); 39.1% in assay [5] (at 50.0 µM); 4% in assay [6] (setting [7]); 96% (active) in assay [6] (setting [8]); 93.3% (active) in assay [6] (at 50.0 µM).

With `CC1=C(C(=O)Nc2cc(O)ccc2O)C(c2cccc([N+](=O)[O-])c2)C(C(=O)Nc2cc(O)ccc2O)=C(C)N1`, the growth inhibition was -8% in assay [1] (setting [7]); 20% in assay [1] (setting [8]); 32.3% in assay [1] (at 50.0 µM); -23% in assay [2] (setting [7]); 6% in assay [2] (setting [8]); 25.9% in assay [2] (at 50.0 µM). Moreover, the growth inhibition in assay [3] (setting [7]) was -14%; in assay [3] (setting [8]), 15%; in assay [3] (at 50.0 µM), 35.9%; in assay [4] (setting [7]), -5%; in assay [4] (setting [8]), 12%; in assay [4] (at 50.0 µM), 46.8%. Further, the growth inhibition is -7% in assay [5] (setting [7]); 0% in assay [5] (setting [8]); 2.35% in assay [5] (at 50.0 µM); -9% in assay [6] (setting [7]); 20% in assay [6] (setting [8]); 36.5% in assay [6] (at 50.0 µM).

With `N#Cc1ccc([N+](=O)[O-])o1`, the growth inhibition is 11% in assay [1] (setting [7]); 97% (active) in assay [1] (setting [8]); 96.2% (active) in assay [1] (at 50.0 µM); 1% in assay [2] (setting [7]); 98% (active) in assay [2] (setting [8]); 99% (active) in assay [2] (at 50.0 µM). The growth inhibition in assay [3] (setting [7]) was 9%; in assay [3] (setting [8]) it was 93% (active); in assay [3] (at 50.0 µM) it was 96.2% (active); in assay [4] (setting [7]), 8%; in assay [4] (setting [8]), 59%; in assay [4] (at 50.0 µM) it was 62.8%. The growth inhibition was 7% in assay [5] (setting [7]); 92% (active) in assay [5] (setting [8]); 97.7% (active) in assay [5] (at 50.0 µM); 15% in assay [6] (setting [7]); 99% (active) in assay [6] (setting [8]); 97.9% (active) in assay [6] (at 50.0 µM).

As to `O=C(NNc1ccc(F)cc1)C12CC3CC(CC(C3)C1)C2`, the growth inhibition in assay [1] (setting [7]) is 9%; in assay [1] (setting [8]), 90% (active); in assay [1] (at 50.0 µM), 98.4% (active); in assay [2] (setting [7]), 3%; in assay [2] (setting [8]), 68%; in assay [2] (at 50.0 µM), 17.8%. Moreover, the growth inhibition was 4% in assay [3] (setting [7]); 98% (active) in assay [3] (setting [8]); 53.2% in assay [3] (at 50.0 µM); 4% in assay [4] (setting [7]); 57% in assay [4] (setting [8]); 27.1% in assay [4] (at 50.0 µM). Further, the growth inhibition in assay [5] (setting [7]) was -3%; in assay [5] (setting [8]), 97% (active); in assay [5] (at 50.0 µM), 98.3% (active); in assay [6] (setting [7]) it was 2%; in assay [6] (setting [8]), 98% (active); in assay [6] (at 50.0 µM), 27.1%.

Regarding `O=[N+]([O-])c1ccc2c(N=Nc3ccc4ccccc4c3O)c(O)cc(S(=O)(=O)O)c2c1`, the growth inhibition in assay [1] (setting [7]) was 32%; in assay [1] (setting [8]), 34%; in assay [1] (at 50.0 µM), 85.6% (active); in assay [2] (setting [7]), 13%; in assay [2] (setting [8]), 17%; in assay [2] (at 50.0 µM) it was 55.8%. The growth inhibition was 17% in assay [3] (setting [7]); 29% in assay [3] (setting [8]); 74.7% (active) in assay [3] (at 50.0 µM); -32% in assay [4] (setting [7]); -68% in assay [4] (setting [8]); 30.6% in assay [4] (at 50.0 µM). Further, the growth inhibition is -7% in assay [5] (setting [7]); 22% in assay [5] (setting [8]); 82.7% (active) in assay [5] (at 50.0 µM); 9% in assay [6] (setting [7]); 36% in assay [6] (setting [8]); 86.5% (active) in assay [6] (at 50.0 µM).
